Measured values reported in PubChem BioAssay (Tox21).
Values without a mark were called inactive. Entries that show only a call come without a potency. Activity calls are given as the source filed them. Calls follow the shape of the dose curve; as a rule, active = well fitted activation curve with a large enough effect in the repeat runs; inconclusive = weak or mixed curves; inactive = flat fitted curve, though single readings scatter.

Test: A CellTox Green Cytotoxicity Assay to monitor cytotoxicity in HEK293 cells - 0 hour (AID 1224869); also: nearly all actives have a fitted effect of over 50% in size
Conditions: CellTox Green fluorescence; series mostly up to 76.8 µM
From the text: National Center for Advancing Translational Sciences [NCATS]
NIH Chemical Genomics Center [NCGC]
U.S. Environmental Protection Agency [EPA]
National Institutes of Environmental Health Sciences [NIEHS]
National Toxicology Program [NTP]
Cell-based models are critical for drug discovery. Determining the natural cytotoxic effects resulting from test compounds is an essential research activity. A CellTox Green Cytotoxicity Assay to monitor cytotoxicity in real time of continues cell culture during 40 hours of the compound treatment was used to screen Tox21 10K library compounds in Hek293 cells. CellTox Green Cytotoxicity Assay is a nonlytic, homogeneous, biofluorescent method to measure cytotoxicity in cell culture after experimental manipulation. The assay system uses a proprietary asymmetric cyanine dye that is excluded from viable cells but preferentially stains the dead cell's DNA. […] Viable cells produce no appreciable increases in fluorescence. Therefore, the fluorescence signal produced by the binding interaction with dead cell DNA is proportional to cytotoxicity.
The mixture of Hek293 cell suspension and reagents were dispensed at 600cells/6 ul/well in 1536-well tissue culture treated black solid bottom plates using a Multidrop dispenser. After the assay plates were incubated at a 37 C/5% CO2 incubator for 5 hours, 23 nL of compounds dissolved in DMSO, positive and negative controls was transferred to the assay plate by a pintool work station. The plates were incubated at 37 C for 40 hours. The fluorescence intensity were measured at 0h, 8h, 16h, 24h, 32h and 40h time points using ViewLux plate reader during compound treatment.

SMILES	Potency	cytotoxicity
CC(=O)N1CCN(c2ccc(OC[C@H]3CO[C@](Cn4ccnc4)(c4ccc(Cl)cc4Cl)O3)cc2)CC1	inactive	–
Cc1[nH]nc2c1N=C(c1ccccc1Cl)c1cc([N+](=O)[O-])ccc1N2	inactive	–
CCCN(CCC)C(=O)C(CCC(=O)OCCCN1CCN(CCOC(=O)Cc2c(C)n(C(=O)c3ccc(Cl)cc3)c3ccc(OC)cc23)CC1)NC(=O)c1ccccc1 (stereo not given)	inactive	–
CCN(CCC#N)c1ccc(N=Nc2c(Cl)cc([N+](=O)[O-])cc2Cl)cc1	inactive	–
COc1cccc(N)c1	inactive	–
O=c1[nH]cnc2nc[nH]c12	inactive	–
CCC1OCC(COc2ccc(Oc3ccccc3)cc2)O1 (stereo not given)	inactive	–
Cc1nc(-c2ccc3c(c2)CCN(CCC2CCC(NC(=O)/C=C/c4ccc(F)cc4)CC2)CC3)no1 (stereo not given)	inactive	–
O=C(Nc1cccc(Cl)c1)OCC#CCCl	inactive	–
O=C1C=CC(=O)N1	inactive	–
CCCCCCCCS(=O)C(C)Cc1ccc2c(c1)OCO2 (stereo not given)	inactive	–
CCCCN(CCCC)c1ccc(C(=O)c2ccccc2C(=O)O)c(O)c1	inactive	–
COc1ccc(-c2ccc3cc(C(=O)O)ccc3c2)cc1C12CC3CC(CC(C3)C1)C2	inactive	–
O=C1CCCCCN1SSN1CCCCCC1=O	inactive	–
CN(C)C(=O)C1(N2CCCCC2)CCN(CC[C@@]2(c3ccc(Cl)c(Cl)c3)CN(C(=O)c3ccccc3)CCO2)CC1	inactive	–
Cc1cccc2c1cc1ccc3cccc4ccc2c1c34	inactive	–
CSc1ccc(/C=C2/C(C)=C(CC(=O)O)c3cc(F)ccc32)cc1	inactive	–
O=C(OC[C@H]1O[C@@H](OC(=O)c2cc(O)c(O)c(OC(=O)c3cc(O)c(O)c(O)c3)c2)[C@H](OC(=O)c2cc(O)c(O)c(OC(=O)c3cc(O)c(O)c(O)c3)c2)[C@@H](OC(=O)c2cc(O)c(O)c(OC(=O)c3cc(O)c(O)c(O)c3)c2)[C@@H]1OC(=O)c1cc(O)c(O)c(OC(=O)c2cc(O)c(O)c(O)c2)c1)c1cc(O)c(O)c(OC(=O)c2cc(O)c(O)c(O)c2)c1	–	-16.9% [at 15.8 µM]
COC(=O)c1cc(Cl)ccc1OC	inactive	–
CCCCCCCCCCn1cc[n+](CCCCCCCCCC)c1C	inactive	–

SMILES	Potency	cytotoxicity
NC(=O)C1(N2CCCCC2)CCN(CCCN2c3ccccc3CCc3ccc(Cl)cc32)CC1	inactive	–
CCCCCCCCNC(C)C(O)c1ccc(SC(C)C)cc1 (stereo not given)	inactive	–
N/C(=N\N=C\c1ccc(Cl)cc1)N/N=C/c1ccc(Cl)cc1	inactive	–
CCCCC(CC)COP(=O)(O)OCC(CC)CCCC (stereo not given)	inactive	–
CC(C)CCCCCCCCCCCCCCC(=O)O	inactive	–
CCOC(=O)O[C@H](C)OC(=O)c1ccc2c(c1)cc(C(=O)NC1CCN(C(C)C)CC1)n2Cc1cc(-c2ccc(Cl)s2)on1	inactive	–
Cc1[nH]cnc1C[C@H]1CCc2c(C)c3ccccc3n2C1=O	inactive	–
CCC(Cl)C(Cl)C(Cl)CC(Cl)C(Cl)C(C)Cl (stereo not given)	inactive	–
C=C(C)C(=O)OCC[N+](C)(C)C	inactive	–
CCCCCCCC/C=C\CCCCCCCCOCCO	inactive	–
CCN1/C(=C/C=C/c2sc3ccccc3[n+]2CC)Sc2ccccc21	–	-12.5% [at 15.8 µM]
S=c1[nH]c2ccccc2s1	inactive	–
Clc1ccc2cc3ccccc3cc2c1	inactive	–
CC(=O)SC[C@@H](Cc1ccccc1)C(=O)NCC(=O)OCc1ccccc1	inactive	–
CCCCCOC(=O)CCCC	inactive	–
Oc1ccc2cc(SSc3ccc4cc(O)ccc4c3)ccc2c1	inactive	–
c1cc(C(c2ccc(OCC3CO3)cc2)c2ccc(OCC3CO3)cc2)ccc1OCC1CO1 (stereo not given)	inactive	–
OCCN1CCN(CC/C=C2/c3ccccc3Sc3ccc(C(F)(F)F)cc32)CC1	inactive	–
N=C1N=C(N)c2ccccc21	inactive	–
Nc1ccc2cc(S(=O)(=O)O)cc(O)c2c1N=Nc1ccccc1C(F)(F)F	inactive	–
